In the library only some 9.4% were active in any assay of this set; here they are far more common.
FLuc modulator: qHTS profiling assay for firefly luciferase inhibitor/activator using purifed enzyme and Km concentrations of substrates (counterscreen for miR-21 project); Luciferin 4-monooxygenase (Photinus pyralis), P08659; hit rate 6.9% among 360,000; purified FLuc, Km substrates, luminescence inhibition; Potency, µM (top dose mostly 57.5 µM), for the others: at the highest dose activity change, negative = inhibition, hits mostly inhibitors;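 further: plate controls were vehicle for no effect and reference inhibitor for full effect; nearly all actives have a fitted effect of over 55% in size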
Target sequence (P08659 whole entry, looked up): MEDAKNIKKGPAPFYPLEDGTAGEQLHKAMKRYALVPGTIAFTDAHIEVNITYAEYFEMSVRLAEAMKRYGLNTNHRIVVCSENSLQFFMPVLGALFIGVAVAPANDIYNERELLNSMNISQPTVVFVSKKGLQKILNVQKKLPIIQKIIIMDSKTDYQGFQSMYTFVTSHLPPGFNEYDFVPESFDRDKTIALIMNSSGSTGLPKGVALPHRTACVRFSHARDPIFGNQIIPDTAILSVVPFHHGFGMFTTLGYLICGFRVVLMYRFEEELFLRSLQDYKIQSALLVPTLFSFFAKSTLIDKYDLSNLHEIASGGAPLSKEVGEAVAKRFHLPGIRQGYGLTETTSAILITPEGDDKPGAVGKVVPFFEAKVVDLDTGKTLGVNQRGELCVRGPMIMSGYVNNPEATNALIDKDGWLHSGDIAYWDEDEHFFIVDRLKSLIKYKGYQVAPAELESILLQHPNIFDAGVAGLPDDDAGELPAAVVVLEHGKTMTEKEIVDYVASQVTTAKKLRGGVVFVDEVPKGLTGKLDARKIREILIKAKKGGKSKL
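Purified P. pyralis luciferase, 10 nM final, with Km-level 10 uM D-luciferin and 10 uM ATP in 50 mM Tris acetate pH 7.5, 10 mM Mg acetate, 0.01% Tween-20, 0.05% BSA; 6-point qHTS titration about 60 µM downward; luminescence read.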
ELG1 DNA repair: qHTS screen for small molecules that inhibit ELG1-dependent DNA repair in human embryonic kidney (HEK293T) cells expressing luciferase-tagged ELG1; AID 504467, 2011; Potency, µM (titrated, usually from 46.1 µM), inactives show at the top dose activity change, negative = inhibition, hits mostly inhibitors; HEK293T ELG1-luciferase reporter, luminescence, 16 h; DNA damage induced by 5-fluorouridine; hit rate 2.3% among 330,000; further: on the % scale 0 is the no-effect control and ±100 the full control effect; nearly all actives have a fitted effect of over 55% in size
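Luminescence from the luciferase reporter, measured 30 min after ONE-Glo reagent at room temperature, was the read-out. Beforehand, 2,000 cells per well were exposed for 16 hr at 37 °C to 5-fluorouridine together with compound or vehicle.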
ELG1 genotox: qHTS screen for small molecules that induce genotoxicity in human embryonic kidney (HEK293T) cells expressing luciferase-tagged ELG1 | Potency, µM (doses to about 46 µM), for inactives: at the top dose activity change, positive = activation, hits mostly activators | HEK293T ELG1-luciferase reporter, luminescence, 16 h | hit rate 1.3% among 330,000; further: % of control where 0% means no effect; nearly all actives have a fitted effect of over 60% in size
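Step 1: seed 2,000 HEK293T ELG1-luciferase cells per well. Step 2: add compound or DMSO, incubate 16 hr at 37 °C. Step 3: ONE-Glo, 30 min at room temperature, read luminescence.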
Rab9 promoter act: qHTS Assay for Rab9 Promoter Activators | hit rate 2.8% among 320,000 | Huh7 Rab9 promoter-luciferase reporter, luminescence, 24 h | Potency, µM (series often up to 9.22 µM), for the others: top-dose activation, negative = inhibition, actives largely listed as activators; further: % of control where 0% means no effect; nearly all actives have a fitted effect of over 60% in size
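Stable Rab9-luc Huh7, 1500 cells/well, 2 h settle; cmpd in DMSO, 24 h, 37 °C/5% CO2; luciferase reagent 10 min RT; luminescence.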
NPC1 prom act: qHTS Assay for NPC1 Promoter Activators; Huh7 NPC1 promoter luciferase reporter, 24 h; hit rate 2.4% among 320,000; Potency, µM (series often up to 9.22 µM), for the others: top-dose activation, most hits filed as activators; further: % of control where 0% means no effect; nearly all actives have a fitted effect of over 60% in size
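Readout is luciferase luminescence, reflecting NPC1 promoter activation in stably transfected Huh7 cells after 24 h compound exposure at 37 °C in reduced-serum medium with 10% FBS.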
SMN2 splice up: qHTS Assay for Enhancers of SMN2 Splice Variant Expression; HEK293 SMN2-luciferase splicing reporter, luminescence, 30-36 h; Potency, µM (doses to about 46.1 µM), without a hit: at the highest dose activity change, positive = activation, usual class: activators; hit rate 2.8% among 210,000; AID 1458, 2008; further: % of control where 0% means no effect; nearly all actives have a fitted effect of over 55% in size
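qHTS luciferase splicing reporter: luminescence rises when SMN2 exon 7 is included in transfected HEK293 cells. Compound exposure lasted 30-36 h at 37C, with 4.5 mM final sodium butyrate as control, followed by a ONE-Glo read.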
* = called active by the depositor; u = inconclusive; x = not tested or not shown; [ ] = dose if it differs, or a comment. The call rests on the fitted dose curve; in most records, active means well fitted curve in the direction sought with a large enough effect; inconclusive means small, poorly fitted or top-dose-only effect, or another doubt; inactive means no such curve, though single readings can be large; an effect the other way counts as inactive or inconclusive. Potency means the concentration at half of the fitted maximal effect.

SMILES	FLuc modulator	ELG1 DNA repair	ELG1 genotox	Rab9 promoter act	NPC1 prom act	SMN2 splice up
Cc1cccc(OC(=O)c2ccc3nccnc3c2)c1	15µM*	6%	1%	-5%	12%	-12%
Cc1ccc2c(CNCc3ccco3)cc(=O)oc2c1	24µM*	u	u	u	u	13µM*
CCn1c(=O)cc(OCC(=O)N(C)c2cc(Cl)ccc2C)c2ccccc21	1%	x	x	x	x	12%
Cc1cccc(NC(=O)c2cnc3scc(C)n3c2=O)c1	8.5µM*	u	16%	3.2µM*	3.2µM*	13µM*
Cc1cc(C)n2cc(CSCc3ccco3)nc2n1	1%	u	5%	2%	-2%	2%
C(=C\c1ccccc1)/C=N/Nc1nncc(-c2ccccc2)n1	3%	10%	0%	-5%	-2%	-11%
C=CCn1c(-c2ccc(N)cc2)nc2ccccc21	11µM*	u	18µM*	u	14%	u
c1ccc(CCNc2nc(-c3ccccn3)nc3ccccc23)cc1	u	4.1µM*	-13%	-25%	-17%	x
O=C(NCC(c1ccco1)S(=O)(=O)c1cccs1)c1ccc(Cl)cc1 (centres undefined)	-3%	x	x	x	x	x
CCC(=O)c1ccc(OCC(=O)Nc2ccc3c(c2)OCCO3)cc1	x	u	14%	x	x	x
Cn1c(SCC(=O)N2CCN(c3ccccc3)CC2)nnc1-c1ccncc1	2%	-2%	-4%	-4%	0%	-26%
CCN(CC(=O)Nc1ccc2c(c1)OCCO2)C(=O)/C=C/c1cccc(Br)c1	15µM*	u	u	17%	14%	x
Cc1cc(C)nc(NC(N)=NC2CCCCC2)n1	0%	u	-10%	-8%	0%	-6%
Cc1ccc(C)c(NC(=S)N/N=C2/CCCCc3ccccc32)c1	2%	-12%	-9%	-3%	0%	-38%
Cc1noc(C)c1COc1ccc(C(=O)OCC(=O)c2ccc3c(c2)OCCO3)cc1	-15%	-10%	12%	2%	-2%	-33%
CCOC(=O)c1cnc2ccccc2c1Nc1ccc(N2CCOCC2)cc1	-12%	x	x	x	x	-8%
CC(C)n1c(CN(C)Cc2ccccc2)nc2c1c(=O)n(C)c(=O)n2C	0%	4.1µM*	-16%	-20%[1.84 µM]	-40%	x
CSc1ccc(CCNC(=O)c2ccc3c(c2)nc2n3CCC(C)C2)cc1 (centres undefined)	-20%	x	x	x	x	x
COC(=O)c1oc2ccc(OC)cc2c1N	21µM*	u	12%	29%	13%	u
COC(=O)N/N=C/c1c(C)nn(-c2cccc(Cl)c2)c1Cl	u	26%	10%	-5%	-17%	13%
CCn1ccc(C(=O)Oc2ccc(Cl)cc2)n1	7.6µM*	14%	2%	-4%	3%	-11%
Cc1ccc(S(=O)(=O)N(CC(=O)Nc2cccnc2)c2cc(Cl)ccc2C)cc1	-8%	x	x	x	x	-36%
Cc1nc(N2CCN(Cc3ccc(Cl)cc3)CC2)c2oc3ccccc3c2n1	-8%	18µM*	0%	-9%	-6%	x
Cc1noc(C)c1C(=O)N1CCC2(CCCN(C(c3ccccc3)c3ccccc3)C2)CC1	x	x	x	x	x	-20%
COC(=O)C1=C(C(=O)OC)[C@@H]2N(Cc3ccccc3)c3ccccc3[C@@]23C[C@@H](C(=O)OC)N(S(=O)(=O)c2ccc4c(c2)OCCN4C)C3=N1	x	x	x	x	x	-10%[9.22 µM]
SMILES	FLuc modulator	ELG1 DNA repair	ELG1 genotox	Rab9 promoter act	NPC1 prom act	SMN2 splice up
CC(C)(C)C1CCc2c(sc3ncn(N)c(=N)c23)C1 (centres undefined)	-3%	u	-10%	-2%	-2%	x
O=C(Nc1ccc(O)c(-c2nc3ccccc3s2)c1)C1=COCCO1	-16%	7%	0%	-1%	0%	-17%
Cc1nc2ccccn2c1C(=O)N/N=C/c1cc(C)n(-c2ccc(Cl)cc2)c1C	21µM*	u	-3%	0%	-4%	-63%
CCc1ccc(-c2cc(C(=O)Nn3cnnc3)c3ccccc3n2)cc1	0.067µM*	u	u	u	u	u
CSc1ccccc1NC(=O)c1cc(C(C)C)on1	21µM*	u	12µM*	u	u	18%
Cc1ccc(C2=NN3C(=O)c4ccccc4C3C2)cc1 (centres undefined)	17µM*	u	u	u	u	x
COc1cc(/C=N/NC(=O)c2cccc([N+](=O)[O-])c2)ccc1OCc1ccc(C)cc1	21µM*	u	u	0%	-4%	u
COc1ccc(Cl)cc1NC(=O)CN(c1cccc(C)c1C)S(C)(=O)=O	3%	x	x	x	x	-2%
O=C(NC1CCCCCC1)c1ccc2c(=O)n3c(nc2c1)CCCCC3	8.5µM*	u	3.5µM*	2µM*	2.8µM*	13µM*
CCCn1c(=O)c2c(nc3n2CCN3Cc2ccco2)n(C)c1=O	-1%	u	-3%	-2%	1%	-17%
CSC1=N/C(=C\c2cccnc2)C(=O)N1c1ccccc1	12µM*	u	15%	-3%	1%	11%
CC(C)Oc1ccc(CNC(=O)c2sc3ncccc3c2-n2cccc2)cc1	-2%	x	x	x	x	x
CCOC(=O)C1CCCN(C(=O)Cn2ncc3c(C)n(Cc4ccccc4Cl)c(C)c3c2=O)C1 (centres undefined)	-19%	x	x	x	x	2%
Cc1ccc(N=Cc2sccc2C)cc1C	1.9µM*	5%	0%	2%	1%	29%
CCC(=O)N1CCN(c2ccc(NC(=O)COc3ccccc3Cl)cc2)CC1	4%	18µM*	-15%	-10%	0%	-57%
CC1CCCCN1S(=O)(=O)c1ccc(C(=O)N2CCOCC2)cc1 (centres undefined)	0%	19%	-2%	-2%	0%	x
Cc1nnc(NC(=O)c2ccc(S(=O)(=O)N3CC(C)CC(C)C3)cc2)o1 (centres undefined)	1%	u	-16%	6%	3%	x
Cc1ccc(NC(=O)c2ccccc2F)nc1	4.8µM*	u	1.8µM*	0.71µM*	1.1µM*	7.9µM*
CCCCOC(=O)Nc1ccc(C(C)C)cc1	9.5µM*	u	u	u	u	14µM*
CC(C)c1ccc(/C=N/N2CCN(c3ccccn3)CC2)cc1	u	3%	3%	u	u	x
CC1CCC(C(C)C)C(=O)/C1=C/c1ccc(N)cc1 (centres undefined)	11µM*	u	u	1.6µM*	1.6µM*	x
CCc1ccc(C2CC(=O)c3c([nH]c(C(=O)OCCOc4ccccc4)c3C)C2)cc1 (centres undefined)	-3%	x	x	x	x	-10%
COc1ccc2[nH]c(=O)c3c(c2c1)OC(C)(C)C=C3	1%	u	-6%	-3%	18%	12%
COC(=O)c1ccc(NC(=O)N2CCC(CN3CCc4ccccc4C3)CC2)cc1	-4%	x	x	x	x	x
